# Measured values reported in article PMC7862700, “An all-to-all approach to the identification of sequence-specific readers for epigenetic DNA modifications on cytosine”.
# Experiments:
# Experiment in all cases: DAPPL (digital affinity profiling via proximity ligation, sequencing); 10 mM Tris-HCl pH 7.5, 50 mM NaCl, 1 mM DTT, 4% glycerol, room temperature, 30 min; GST-TFs on glutathione beads, 16-mer random dsDNA library, 0.1% formaldehyde crosslink after washing; high values mean tight binding
# FEV = biological target: T1, FEV (Homo sapiens, UniProt Q99581 1-238); settings: protein: recombinant; tags: N-terminal GST; dsDNA, one strand shown
# T1 sequence: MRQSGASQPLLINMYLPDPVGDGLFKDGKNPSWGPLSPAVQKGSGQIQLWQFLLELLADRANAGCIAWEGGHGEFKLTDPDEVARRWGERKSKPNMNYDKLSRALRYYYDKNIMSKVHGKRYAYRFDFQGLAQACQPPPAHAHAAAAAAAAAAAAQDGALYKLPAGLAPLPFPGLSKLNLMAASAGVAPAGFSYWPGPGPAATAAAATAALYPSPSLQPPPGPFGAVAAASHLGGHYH
# Method in brief: (§1)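 Sequencing on an Illumina NextSeq500 followed washing, crosslinking with 0.1% formaldehyde, proximity ligation (BsaI/T4 ligase, 1 h, 37 °C) and PCR amplification of pools that had been incubated for 30 min at room temperature with 200 nmole of a random double-stranded 16-mer DNA library in Tris/NaCl/DTT/glycerol buffer. Each pool held DNA-barcoded human transcription factors, expressed in yeast as GST fusions and captured on glutathione beads, plus a tag-only sample. Binding signal is a hexamer's read frequency for a factor divided by its frequency in the tag-only sample.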
# ETV5 = ETV5 (Homo sapiens, UniProt P41161 1-510); settings: protein: recombinant; tags: N-terminal GST; dsDNA, one strand shown
# Method in brief: as §1
# HSF1 = HSF1 (Homo sapiens, UniProt Q00613 1-529); settings: protein: recombinant; tags: N-terminal GST; chain copies: 3; dsDNA, one strand shown
# Method in brief: as §1
# SPIC = biological target: T2, SPIC (Homo sapiens, UniProt Q8N5J4 1-248); settings: protein: recombinant; tags: N-terminal GST; dsDNA, one strand shown
# T2 sequence: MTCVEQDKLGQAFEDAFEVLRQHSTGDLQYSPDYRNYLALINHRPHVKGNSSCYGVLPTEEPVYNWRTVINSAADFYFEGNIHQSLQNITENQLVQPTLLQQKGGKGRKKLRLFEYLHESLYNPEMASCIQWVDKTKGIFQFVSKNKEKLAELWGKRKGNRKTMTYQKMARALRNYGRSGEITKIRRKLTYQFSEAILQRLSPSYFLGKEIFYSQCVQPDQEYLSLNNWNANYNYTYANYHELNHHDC
# Method in brief: as §1
# ELF4 = ELF4 (Homo sapiens, UniProt Q99607 1-663); settings: protein: recombinant; tags: N-terminal GST; dsDNA, one strand shown
# Method in brief: as §1
# ELK4 = biological target: T3, ELK4 (Homo sapiens, UniProt P28324-2 1-405); settings: protein: recombinant; tags: N-terminal GST; dsDNA, one strand shown
# T3 sequence: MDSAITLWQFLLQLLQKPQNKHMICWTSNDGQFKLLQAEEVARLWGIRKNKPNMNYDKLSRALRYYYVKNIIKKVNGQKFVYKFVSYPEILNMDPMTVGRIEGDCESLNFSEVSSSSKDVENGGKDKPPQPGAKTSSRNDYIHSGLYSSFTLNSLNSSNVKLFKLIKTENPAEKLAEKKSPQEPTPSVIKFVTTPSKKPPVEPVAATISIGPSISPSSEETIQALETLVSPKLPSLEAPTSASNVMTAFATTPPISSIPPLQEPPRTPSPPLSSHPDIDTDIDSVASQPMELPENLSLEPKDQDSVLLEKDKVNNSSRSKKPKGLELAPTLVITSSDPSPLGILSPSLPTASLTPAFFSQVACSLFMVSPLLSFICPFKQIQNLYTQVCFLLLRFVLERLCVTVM
# Method in brief: as §1
# ETV2 = biological target: T4, ETV2 (Homo sapiens, UniProt O00321 1-342); settings: protein: recombinant; tags: N-terminal GST; dsDNA, one strand shown
# T4 sequence: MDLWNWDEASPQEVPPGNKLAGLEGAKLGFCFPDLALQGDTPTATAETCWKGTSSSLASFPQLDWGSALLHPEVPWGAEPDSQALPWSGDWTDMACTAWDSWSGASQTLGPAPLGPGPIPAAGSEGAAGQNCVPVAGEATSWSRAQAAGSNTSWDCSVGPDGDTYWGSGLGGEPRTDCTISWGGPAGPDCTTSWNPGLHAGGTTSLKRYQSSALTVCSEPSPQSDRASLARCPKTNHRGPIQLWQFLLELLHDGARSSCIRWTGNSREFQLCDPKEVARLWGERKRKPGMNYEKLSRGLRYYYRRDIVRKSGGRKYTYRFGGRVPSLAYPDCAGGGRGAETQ
# Method in brief: as §1
# ELF3 = biological target: T5, ELF3 (Homo sapiens, UniProt P78545 1-371); settings: protein: recombinant; tags: N-terminal GST; dsDNA, one strand shown
# T5 sequence: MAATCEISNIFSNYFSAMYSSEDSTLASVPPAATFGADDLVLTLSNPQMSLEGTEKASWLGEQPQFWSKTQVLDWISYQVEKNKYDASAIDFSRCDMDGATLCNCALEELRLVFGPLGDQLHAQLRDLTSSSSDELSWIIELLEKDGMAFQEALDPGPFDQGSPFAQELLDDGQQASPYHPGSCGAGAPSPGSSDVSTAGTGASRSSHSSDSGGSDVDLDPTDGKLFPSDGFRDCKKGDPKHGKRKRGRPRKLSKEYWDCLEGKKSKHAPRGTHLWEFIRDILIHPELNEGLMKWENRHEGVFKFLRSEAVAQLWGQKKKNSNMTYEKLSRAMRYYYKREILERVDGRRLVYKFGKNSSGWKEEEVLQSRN
# Method in brief: as §1
# CRX = CRX (Homo sapiens, UniProt O43186 1-299); settings: protein: recombinant; tags: N-terminal GST; dsDNA, one strand shown
# Method in brief: as §1
# ETV1 = ETV1 (Homo sapiens, UniProt P50549 1-477); settings: protein: recombinant; tags: N-terminal GST; dsDNA, one strand shown
# Method in brief: as §1
# ERF = biological target: T6, ERF (Homo sapiens, UniProt P50548 1-548); settings: protein: recombinant; tags: N-terminal GST; dsDNA, one strand shown
# T6 sequence: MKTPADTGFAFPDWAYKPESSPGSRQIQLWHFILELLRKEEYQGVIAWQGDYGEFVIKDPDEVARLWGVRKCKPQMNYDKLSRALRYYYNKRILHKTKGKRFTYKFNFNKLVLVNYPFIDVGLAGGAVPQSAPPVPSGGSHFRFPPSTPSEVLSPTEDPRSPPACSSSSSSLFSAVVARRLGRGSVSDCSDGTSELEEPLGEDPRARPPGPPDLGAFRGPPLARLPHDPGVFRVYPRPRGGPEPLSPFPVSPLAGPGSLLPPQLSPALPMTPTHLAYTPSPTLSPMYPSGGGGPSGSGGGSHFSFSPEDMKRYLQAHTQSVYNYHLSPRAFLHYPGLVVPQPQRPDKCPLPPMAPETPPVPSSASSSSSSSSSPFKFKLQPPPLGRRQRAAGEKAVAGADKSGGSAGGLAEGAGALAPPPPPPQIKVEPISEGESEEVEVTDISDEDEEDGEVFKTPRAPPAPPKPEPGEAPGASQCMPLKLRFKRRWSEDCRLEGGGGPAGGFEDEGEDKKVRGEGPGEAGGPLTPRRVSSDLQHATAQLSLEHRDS
# Method in brief: as §1
# ETV3L = biological target: T7, ETV3L (Homo sapiens, UniProt Q6ZN32 1-361); settings: protein: recombinant; tags: N-terminal GST; dsDNA, one strand shown
# T7 sequence: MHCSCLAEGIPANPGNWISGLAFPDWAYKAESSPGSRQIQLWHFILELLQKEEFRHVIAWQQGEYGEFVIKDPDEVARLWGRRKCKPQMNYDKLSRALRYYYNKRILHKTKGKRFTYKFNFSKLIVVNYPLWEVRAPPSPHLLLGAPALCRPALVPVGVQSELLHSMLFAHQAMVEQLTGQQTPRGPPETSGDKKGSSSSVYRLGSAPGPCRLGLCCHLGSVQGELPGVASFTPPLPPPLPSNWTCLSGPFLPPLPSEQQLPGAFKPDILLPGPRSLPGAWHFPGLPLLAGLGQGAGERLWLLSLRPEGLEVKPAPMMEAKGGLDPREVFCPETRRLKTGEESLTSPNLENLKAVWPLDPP
# Method in brief: as §1
# ETS2 = biological target: T8, ETS2 (Homo sapiens, UniProt P15036 1-469); settings: protein: recombinant; tags: N-terminal GST; dsDNA, one strand shown
# T8 sequence: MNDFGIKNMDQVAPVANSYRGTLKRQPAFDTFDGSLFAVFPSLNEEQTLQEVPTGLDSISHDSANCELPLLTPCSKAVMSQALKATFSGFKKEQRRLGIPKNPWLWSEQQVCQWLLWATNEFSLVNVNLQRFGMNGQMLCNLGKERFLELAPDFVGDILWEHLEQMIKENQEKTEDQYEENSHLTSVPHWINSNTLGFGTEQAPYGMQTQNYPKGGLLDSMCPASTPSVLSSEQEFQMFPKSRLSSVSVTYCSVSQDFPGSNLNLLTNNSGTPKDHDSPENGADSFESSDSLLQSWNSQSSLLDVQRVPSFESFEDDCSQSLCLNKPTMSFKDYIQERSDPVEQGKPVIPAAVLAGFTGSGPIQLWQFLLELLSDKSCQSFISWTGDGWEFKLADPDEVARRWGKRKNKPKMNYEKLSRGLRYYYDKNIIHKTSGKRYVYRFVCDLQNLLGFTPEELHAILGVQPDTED
# Method in brief: as §1
# SPDEF = biological target: T9, SPDEF (Homo sapiens, UniProt O95238 1-335); settings: protein: recombinant; tags: N-terminal GST; dsDNA, one strand shown
# T9 sequence: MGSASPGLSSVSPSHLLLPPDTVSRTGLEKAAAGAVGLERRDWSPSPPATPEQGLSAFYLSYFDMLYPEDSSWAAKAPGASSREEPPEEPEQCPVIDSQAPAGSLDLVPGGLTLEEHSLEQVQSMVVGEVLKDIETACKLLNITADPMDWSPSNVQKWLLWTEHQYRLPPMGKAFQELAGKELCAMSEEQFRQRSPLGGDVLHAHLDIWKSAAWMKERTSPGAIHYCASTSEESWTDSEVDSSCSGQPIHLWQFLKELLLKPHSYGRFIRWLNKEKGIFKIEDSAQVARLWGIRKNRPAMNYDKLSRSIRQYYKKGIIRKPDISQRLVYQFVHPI
# Method in brief: as §1
# ETV7 = biological target: T10, ETV7 (Homo sapiens, UniProt Q9Y603 1-341); settings: protein: recombinant; tags: N-terminal GST; dsDNA, one strand shown
# T10 sequence: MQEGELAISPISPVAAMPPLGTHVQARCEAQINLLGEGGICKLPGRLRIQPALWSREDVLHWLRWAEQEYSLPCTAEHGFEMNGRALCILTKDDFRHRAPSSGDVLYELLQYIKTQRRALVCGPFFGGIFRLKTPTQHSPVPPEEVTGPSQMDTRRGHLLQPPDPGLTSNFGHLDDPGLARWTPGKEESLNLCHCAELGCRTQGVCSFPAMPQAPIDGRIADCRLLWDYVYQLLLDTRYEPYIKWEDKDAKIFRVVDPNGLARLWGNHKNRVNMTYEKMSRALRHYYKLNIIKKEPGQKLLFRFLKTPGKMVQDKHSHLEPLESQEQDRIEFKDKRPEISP
# Method in brief: as §1
# ELF5 = biological target: T11, ELF5 (Homo sapiens, UniProt Q9UKW6-2 1-255); settings: protein: recombinant; tags: N-terminal GST; dsDNA, one strand shown
# T11 sequence: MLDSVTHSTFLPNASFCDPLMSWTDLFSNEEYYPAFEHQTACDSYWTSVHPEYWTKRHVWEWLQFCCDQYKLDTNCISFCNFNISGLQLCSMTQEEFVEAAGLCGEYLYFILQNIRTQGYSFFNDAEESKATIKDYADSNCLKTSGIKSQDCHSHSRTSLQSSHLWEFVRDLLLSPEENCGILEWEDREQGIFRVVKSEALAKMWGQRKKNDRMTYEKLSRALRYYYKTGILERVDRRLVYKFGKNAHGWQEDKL
# Method in brief: as §1
# ETV3 = biological target: T12, ETV3 (Homo sapiens, UniProt P41162-2 1-143); settings: protein: recombinant; tags: N-terminal GST; dsDNA, one strand shown
# T12 sequence: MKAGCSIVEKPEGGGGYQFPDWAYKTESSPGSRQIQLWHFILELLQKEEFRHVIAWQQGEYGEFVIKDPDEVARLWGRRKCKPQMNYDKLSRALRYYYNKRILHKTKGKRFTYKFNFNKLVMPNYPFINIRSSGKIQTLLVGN
# Method in brief: as §1
# ETV6 = ETV6 (Homo sapiens, UniProt P41212 1-452); settings: protein: recombinant; tags: N-terminal GST; dsDNA, one strand shown
# Method in brief: as §1
# ETV1, sequence (P50549 whole entry): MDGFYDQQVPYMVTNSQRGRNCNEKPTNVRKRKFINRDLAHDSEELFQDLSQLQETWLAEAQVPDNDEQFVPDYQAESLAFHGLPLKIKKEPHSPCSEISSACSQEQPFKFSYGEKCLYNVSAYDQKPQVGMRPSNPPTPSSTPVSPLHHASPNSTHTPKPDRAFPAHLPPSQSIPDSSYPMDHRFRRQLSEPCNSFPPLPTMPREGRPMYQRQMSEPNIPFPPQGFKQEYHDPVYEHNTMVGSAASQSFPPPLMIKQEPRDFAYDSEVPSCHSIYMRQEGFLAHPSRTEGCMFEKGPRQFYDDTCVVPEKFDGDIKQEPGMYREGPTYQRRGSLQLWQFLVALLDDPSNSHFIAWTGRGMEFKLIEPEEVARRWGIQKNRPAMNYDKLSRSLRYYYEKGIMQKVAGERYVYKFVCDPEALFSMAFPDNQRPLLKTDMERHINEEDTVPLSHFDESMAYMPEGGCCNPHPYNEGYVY
# ETV5, sequence (P41161 whole entry): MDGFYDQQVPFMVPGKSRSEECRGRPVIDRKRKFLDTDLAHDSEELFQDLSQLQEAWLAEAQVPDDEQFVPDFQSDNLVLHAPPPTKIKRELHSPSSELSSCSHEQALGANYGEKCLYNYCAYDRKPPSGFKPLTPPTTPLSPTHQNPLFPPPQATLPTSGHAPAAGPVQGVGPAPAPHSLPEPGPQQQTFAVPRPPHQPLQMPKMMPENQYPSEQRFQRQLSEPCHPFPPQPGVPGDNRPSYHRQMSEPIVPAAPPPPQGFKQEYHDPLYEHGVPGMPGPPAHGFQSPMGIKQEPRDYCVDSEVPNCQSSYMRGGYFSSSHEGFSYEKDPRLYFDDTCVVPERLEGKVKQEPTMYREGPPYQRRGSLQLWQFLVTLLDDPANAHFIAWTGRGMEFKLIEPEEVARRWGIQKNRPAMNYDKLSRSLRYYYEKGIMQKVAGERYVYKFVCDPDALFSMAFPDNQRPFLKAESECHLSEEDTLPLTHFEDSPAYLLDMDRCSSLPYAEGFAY
# ELF4, sequence (Q99607 whole entry): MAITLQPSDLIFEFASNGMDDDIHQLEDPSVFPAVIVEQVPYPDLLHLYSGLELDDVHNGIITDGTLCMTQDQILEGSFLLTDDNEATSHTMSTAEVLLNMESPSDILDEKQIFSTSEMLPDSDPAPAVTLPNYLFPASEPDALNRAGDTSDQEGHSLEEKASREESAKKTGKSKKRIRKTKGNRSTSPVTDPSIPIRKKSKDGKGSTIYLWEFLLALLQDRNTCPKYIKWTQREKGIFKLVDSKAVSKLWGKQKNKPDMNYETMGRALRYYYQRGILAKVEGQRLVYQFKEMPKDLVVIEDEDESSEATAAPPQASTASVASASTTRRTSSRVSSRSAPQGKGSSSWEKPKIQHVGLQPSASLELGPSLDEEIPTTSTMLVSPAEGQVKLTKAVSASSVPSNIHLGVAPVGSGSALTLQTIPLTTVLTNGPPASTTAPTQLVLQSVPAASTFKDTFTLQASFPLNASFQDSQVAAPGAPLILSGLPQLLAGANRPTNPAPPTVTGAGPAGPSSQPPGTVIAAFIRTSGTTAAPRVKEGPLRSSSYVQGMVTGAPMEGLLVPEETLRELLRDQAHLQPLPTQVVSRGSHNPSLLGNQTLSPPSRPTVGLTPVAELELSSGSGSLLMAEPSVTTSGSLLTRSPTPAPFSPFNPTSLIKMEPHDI
# CRX, sequence (O43186 whole entry): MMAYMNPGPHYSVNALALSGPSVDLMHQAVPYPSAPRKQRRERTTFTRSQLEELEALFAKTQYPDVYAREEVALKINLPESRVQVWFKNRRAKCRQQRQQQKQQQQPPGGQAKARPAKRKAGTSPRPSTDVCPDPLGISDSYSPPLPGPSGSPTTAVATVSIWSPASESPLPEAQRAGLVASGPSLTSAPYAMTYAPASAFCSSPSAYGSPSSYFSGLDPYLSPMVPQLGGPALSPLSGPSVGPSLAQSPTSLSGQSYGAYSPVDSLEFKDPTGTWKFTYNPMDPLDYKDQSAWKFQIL
# ETV6, sequence (P41212 whole entry): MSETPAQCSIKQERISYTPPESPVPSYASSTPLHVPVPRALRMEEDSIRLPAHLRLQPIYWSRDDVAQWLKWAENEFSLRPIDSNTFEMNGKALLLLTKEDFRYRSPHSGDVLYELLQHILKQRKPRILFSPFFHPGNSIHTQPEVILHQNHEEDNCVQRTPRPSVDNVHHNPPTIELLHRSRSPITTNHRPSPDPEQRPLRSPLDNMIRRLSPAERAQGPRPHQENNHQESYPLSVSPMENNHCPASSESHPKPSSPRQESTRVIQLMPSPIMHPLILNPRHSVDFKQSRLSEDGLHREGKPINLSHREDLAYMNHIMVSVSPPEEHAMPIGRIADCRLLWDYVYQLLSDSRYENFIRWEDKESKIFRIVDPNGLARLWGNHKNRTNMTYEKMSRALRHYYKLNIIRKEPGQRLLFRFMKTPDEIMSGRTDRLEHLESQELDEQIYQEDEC
# HSF1, sequence (Q00613 whole entry): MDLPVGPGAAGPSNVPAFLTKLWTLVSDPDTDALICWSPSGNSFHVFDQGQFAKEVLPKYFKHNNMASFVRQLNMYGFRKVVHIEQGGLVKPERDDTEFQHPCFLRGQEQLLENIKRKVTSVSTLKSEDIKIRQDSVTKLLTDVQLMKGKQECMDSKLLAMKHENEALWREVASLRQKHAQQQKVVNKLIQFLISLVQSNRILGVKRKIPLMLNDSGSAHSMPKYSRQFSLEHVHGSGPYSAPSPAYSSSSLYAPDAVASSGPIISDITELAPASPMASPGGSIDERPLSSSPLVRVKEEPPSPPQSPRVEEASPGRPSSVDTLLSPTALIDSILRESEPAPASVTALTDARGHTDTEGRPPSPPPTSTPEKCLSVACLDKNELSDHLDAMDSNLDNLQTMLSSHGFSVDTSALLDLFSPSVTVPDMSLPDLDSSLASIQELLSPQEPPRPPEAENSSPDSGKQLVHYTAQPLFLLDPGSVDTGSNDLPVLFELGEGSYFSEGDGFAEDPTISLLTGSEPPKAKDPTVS
sequence,measurement,setting,value
GGATTT,binding signal,FEV,"2.01 fold enrichment (6-mer frequency, TF over GST control)"
same,binding signal,ETV5,"1.33 fold enrichment (6-mer frequency, TF over GST control)"
same,binding signal,HSF1,"1.62 fold enrichment (6-mer frequency, TF over GST control)"
same,binding signal,SPIC,"1.16 fold enrichment (6-mer frequency, TF over GST control)"
same,binding signal,ELF4,"1.26 fold enrichment (6-mer frequency, TF over GST control)"
same,binding signal,ELK4,"1.25 fold enrichment (6-mer frequency, TF over GST control)"
same,binding signal,ETV2,"1.27 fold enrichment (6-mer frequency, TF over GST control)"
same,binding signal,ELF3,"1.15 fold enrichment (6-mer frequency, TF over GST control)"
same,binding signal,CRX,"2.47 fold enrichment (6-mer frequency, TF over GST control)"
same,binding signal,ETV1,"1.22 fold enrichment (6-mer frequency, TF over GST control)"
same,binding signal,ERF,"1.17 fold enrichment (6-mer frequency, TF over GST control)"
same,binding signal,ETV3L,"1.21 fold enrichment (6-mer frequency, TF over GST control)"
same,binding signal,ETS2,"1.24 fold enrichment (6-mer frequency, TF over GST control)"
same,binding signal,SPDEF,"1.57 fold enrichment (6-mer frequency, TF over GST control)"
same,binding signal,ETV7,"1.07 fold enrichment (6-mer frequency, TF over GST control)"
same,binding signal,ELF5,"1.38 fold enrichment (6-mer frequency, TF over GST control)"
same,binding signal,ETV3,"1.21 fold enrichment (6-mer frequency, TF over GST control)"
same,binding signal,ETV6,"1.3 fold enrichment (6-mer frequency, TF over GST control)"
